Screening results from PubChem BioAssay.
Most compounds without a hit are left out; they make up all but 3.1% or so of the library.
Nrf2 block = Nrf2 qHTS screen for inhibitors. A549 ARE-Fluc reporter, luciferase luminescence, 18-24 h. Potency, µM (doses to about 46 µM), without a hit: at the highest dose activity change, negative = inhibition, actives largely listed as inhibitors. 2.1% of 360,000 active; note: % is set by controls: 0 for no effect and ±100 for the full control effect; nearly all actives have a fitted effect of over 60% in size
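A549 ARE_Fluc cells, 5000/well, 5% FBS OPTI-MEM; compounds in dose-response, 18-24 h at 37 °C/5% CO2; CellTiter-Fluor viability read (Ex 405/Em 525), then BugLite luciferase luminescence = Nrf2 activity.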
TrxR1 inh = qHTS Assay for Inhibitors of Mammalian Selenoprotein Thioredoxin Reductase 1 (TrxR1): qHTS. recombinant rTrxR1, NADPH fluorescence consumption, selenite substrate. Potency, µM (doses to about 114 µM), for the others: at the top dose activity change, negative = inhibition, hits mostly inhibitors. 1% of 390,000 active. AID 588453, 2011; note: % is set by controls: 0 for no effect and ±100 for the full control effect; nearly all actives have a fitted effect of over 65% in size
Target sequence (O89049 whole entry, looked up): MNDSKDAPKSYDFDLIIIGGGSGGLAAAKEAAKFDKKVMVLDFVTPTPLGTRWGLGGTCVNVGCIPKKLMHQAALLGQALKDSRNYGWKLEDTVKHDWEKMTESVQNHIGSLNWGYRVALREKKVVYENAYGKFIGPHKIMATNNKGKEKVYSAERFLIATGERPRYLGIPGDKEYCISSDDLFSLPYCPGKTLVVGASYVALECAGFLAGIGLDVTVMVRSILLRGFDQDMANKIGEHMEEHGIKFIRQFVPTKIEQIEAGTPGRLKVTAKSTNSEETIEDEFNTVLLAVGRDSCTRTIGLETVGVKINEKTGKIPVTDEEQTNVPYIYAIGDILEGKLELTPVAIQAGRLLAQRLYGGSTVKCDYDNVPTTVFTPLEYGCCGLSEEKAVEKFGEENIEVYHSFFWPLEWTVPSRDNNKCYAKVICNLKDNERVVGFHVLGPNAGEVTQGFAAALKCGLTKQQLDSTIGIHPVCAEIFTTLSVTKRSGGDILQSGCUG
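Rat TrxR1 (90 nM in the dispensed reagent) was pre-reduced with 400 uM NADPH for 5 min at room temperature, then incubated with compound for 15 min. After 400 uM selenite was added, NADPH fluorescence (Ex 340/Em 450 nm) was followed for 8 min.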
TrxR1 substrate = qHTS Assay for Substrates of Mammalian Selenoprotein Thioredoxin Reductase 1 (TrxR1): qHTS. Thioredoxin reductase 1, cytoplasmic (Rattus norvegicus), O89049. purified TrxR1 substrate turnover, NADPH consumption readout. Potency, µM (doses to about 114 µM), for inactives: at the highest dose activity change, negative = substrate turnover. 0.01% of 390,000 active; note: % is set by controls: 0 for no effect and ±100 for the full control effect; nearly all actives have a fitted effect of over 50% in size
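Rat TrxR1, dispensed at 90 nM, was prereduced with 400 uM NADPH (final) for 5 min at ~22 deg C, then incubated with compound 15 min before 400 uM selenite. A first-read NADPH fluorescence drop versus no-compound background flagged substrates.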
Mito fusion yeast = qHTS Assay for Small Molecule Inhibitors of Mitochondrial Division or Activators of Mitochondrial Fusion | Potency, µM (titrated, usually from 46.1 µM), without a hit: top-dose growth rescue (activation), hits mostly activators | S. cerevisiae fusion-defective mutant growth rescue, CellTiterGlo 48 h | 0.23% of 320,000 active; note: % of control where 0% means no effect; nearly all actives have a fitted effect of over 45% in size
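Growth-rescue viability read-out: after 48 h at the non-permissive 37C in glycerol/ethanol YPEG, yeast mitochondrial fusion mutants are measured by CellTiterGlo luminescence; compounds (23 nl pinned per well) restoring growth score as division inhibitors or fusion activators.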
mIDH1 inhibitor = qHTS for Inhibitors of mutant isocitrate dehydrogenase 1 (IDH1): qHTS; Isocitrate dehydrogenase [NADP] cytoplasmic (Homo sapiens), O75874; IDH1-R132H enzyme, NADPH consumption, diaphorase/resazurin fluorescence; 0.093% of 390,000 active; Potency, µM (titrated, usually from 76.6 µM), for the others: at the top dose activity change, negative = inhibition, usual class: inhibitors; note: % is set by controls: 0 for no effect and ±100 for the full control effect; nearly all actives have a fitted effect of over 65% in size
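IDH1-R132H (0.5 ug/mL dispensed) in pH 7.5 Tris buffer was preincubated 30 min with compound, then given a substrate mix of 0.016 mM NADPH and 2 mM alpha-KG for 80 min at room temperature; remaining NADPH was read by diaphorase/resazurin fluorescence.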
A549 tox = Nrf2 qHTS screen for inhibitors: counterscreen for cytotoxicity; A549 ARE-Fluc cells, CellTiter-Fluor viability, 18-24 h; AID 504648, 2011; Potency, µM (series often up to 46 µM), for inactives: top-dose activity change, negative = cytotoxicity, hits mostly inhibitors; 0.16% of 390,000 active; note: % is set by controls: 0 for no effect and ±100 for the full control effect
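A549 ARE-Fluc cells in 5% FBS OPTI-MEM, 5000 cells/well, rested 2 h then exposed to compounds in concentration-response for 18-24 h at 37 °C. Viability by CellTiter-Fluor fluorescence (Ex 405/Em 525) after 30 min; luciferase luminescence (BugLite, 15 min, RT) read afterwards.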
* marks the source's active call; other numbers are inactive results; ? = inconclusive; nt = no result given; [ ] = remark or other dose. Calls come from the whole dose curve; as a rule, active = well fitted curve in the direction sought with a large enough effect; inconclusive = small, poorly fitted or top-dose-only effect, or another doubt; inactive = no such curve, though single readings can be large; an effect the other way counts as inactive or inconclusive. Potency is the fitted concentration of half-maximal effect.

SMILES | Nrf2 block | TrxR1 inh | TrxR1 substrate | Mito fusion yeast | mIDH1 inhibitor | A549 tox
CCc1cc(=O)oc2c(C)c(OCC(=O)N3CCCc4ccccc43)ccc12 | 12µM* | 14% | 17% | 7% | -1% | 1%
S=C(NCc1ccc(Cl)cc1)Nc1ccncc1 | 13µM* | -8% | 0% | -3% | -6% | -5%
O=S(=O)(NC(=S)NC1CCCCC1)c1ccc(Br)cc1 | 1% | 2.8µM* | 13% | 10% | -22% | 0%
COc1ccc(/C=C/C(=O)N2CCN(c3ccccc3)CC2)cc1S(=O)(=O)N1CCOCC1 | 13µM* | 13%[57.1 µM] | 6%[57.1 µM] | -2% | 0% | -13%
Cc1cc2c(s1)c1cnn(Cc3cc(Cl)ccc3F)c(=O)c1n2C | 18% | nt | nt | nt | nt | 2%
CCOC(=O)c1ccc(NS(=O)(=O)c2ccc3c(c2)CCN3C(=O)CC)cc1 | 26µM* | -7% | -9% | nt | -9% | 1%
CCOC(=O)c1c(C)nc2c(c1-c1ccccc1)C(=O)c1ccccc1-2 | 13µM* | -5%[57.1 µM] | -8%[57.1 µM] | -1% | 1% | -19%
Clc1ccc(C2=Nn3c(nnc3-c3n[nH]c4c3CCC4)SC2)cc1 | nt | 22%[57.1 µM] | 12%[57.1 µM] | 13% | ? | ?
CCOc1ccc2[nH]c(=O)c(C(c3nnnn3Cc3ccco3)N3CCC(C)CC3)cc2c1 (stereo not drawn) | ? | ? | 18% | 8% | -23% | 9%
COc1cc2c(cc1OC)C(c1ccccc1)N(C(=O)CCl)CC2 (stereo not drawn) | ? | 4.5µM* | 3% | -7% | 1% | -11%
CN(C)c1ccc(/C=C/c2ccc3ccccc3n2)cc1 | ? | 5% | -1% | -43% | -4% | ?
Cc1ccc(C)c(NC(=O)Nc2nnc(N(CC(C)C)CC(C)C)s2)c1 | 18% | -3% | -4% | nt | -7% | 8%
COc1ccccc1CNC(=O)CCc1c(C)nn(-c2ccc(N3CCCCC3)nn2)c1C | 23% | 30%[57.1 µM] | 10%[57.1 µM] | nt | 8% | 1%
CC(=O)O/N=C1\C(=O)N(Cc2ccc(C)cc2)c2ccccc21 | 15% | -72% | -7% | -1% | -1% | 2%
Cc1cc(I)ccc1Nc1nc(NCCN2CCOCC2)nc(N2CCOCC2)n1 | nt | ? | -15% | nt | nt | nt
C=C(C)c1cccc(C(C)(C)NC(=O)Nc2ccc(C)cn2)c1 | ? | -18% | -12% | ? | 4% | -7%
Cc1cc(C)n2nc(SCC(=O)c3cc(C)n(CC4CCCO4)c3C)nc2n1 (stereo not drawn) | 10µM* | 10%[57.1 µM] | -1%[57.1 µM] | 10% | -2% | -5%
O=S(=O)(c1ccc(-c2csc(Nc3ccc(Br)cc3)n2)cc1)N1CCCC1 | 8.2µM* | 90% | 40% | 6% | 2% | -16%
CC(C)n1cnc2c(Nc3ccc(F)c(Cl)c3)nc(NCCO)nc21 | 18% | 11% | 6%[57.1 µM] | 6% | 4% | -7%
C=CCC[C@H](Cc1ccc(F)cc1)C(=O)OC[C@@H](NC(=O)[C@@H](CC=C)CC(=O)N[C@@H](CO)Cc1ccccc1)C(C)(C)C | ? | 10%[57.1 µM] | -13%[57.1 µM] | nt | 15% | ?
O=C(NCC(c1cccnc1)N1CCN(c2ccccc2F)CC1)OCc1ccccc1 (stereo not drawn) | 21µM* | 1%[57.1 µM] | 9%[57.1 µM] | 4% | 2% | -22%
O=C1NC(=S)S/C1=C\c1ccc(SCc2ccccc2)o1 | 21µM* | 25µM* | 0% | 7% | -4% | ?
COc1ccc(C2C=C3CNS(=O)(=O)C3CC2OC(=O)c2ccc(Cl)cc2)cc1 (stereo not drawn) | ? | 10% | -4% | nt | nt | -2%
Cc1ccc(-n2cc(C(=O)Oc3ccc(F)cc3)c3ccccc3c2=O)cc1 | nt | -19%[57.1 µM] | 1%[57.1 µM] | nt | -2% | ?
CCc1ccc(CNC(=O)c2cc(=O)[nH]c3ccc(S(=O)(=O)N4CCCCC4)cc23)cc1 | nt | 31%[57.1 µM] | 4%[57.1 µM] | nt | 14% | 9%
SMILES | Nrf2 block | TrxR1 inh | TrxR1 substrate | Mito fusion yeast | mIDH1 inhibitor | A549 tox
CC(=O)Nc1cccc(NC(=O)CSc2ncc(-c3ccc(Cl)cc3)n2Cc2ccco2)c1 | 18µM* | ? | -6% | ? | -3% | -26%
COc1cc(C=CC(=O)c2cc(OC)c(OC)c(OC)c2)cc(OC)c1OC | 23µM* | ? | -15% | nt | 15% | ?
CC(=O)N1CCN(c2cc(N3CCc4ccccc4C3)c(F)cc2[N+](=O)[O-])CC1 | 23µM* | -4% | -2% | 8% | 6% | ?
COc1ccc(-c2ccccc2)c2oc(-c3ccco3)cc(=O)c12 | 0% | 32µM* | 7%[57.1 µM] | nt | -4% | 2%
CCOC(=O)CSCC(=O)N1N=C(c2cccs2)CC1c1ccc(F)cc1 (stereo not drawn) | 6% | ? | 12% | 17% | 1% | 4%
Cc1ccc(S(=O)(=O)c2cn(CC(=O)Nc3ccc4c(c3)OCO4)c3ccccc3c2=O)cc1C | -15% | -5% | -9% | nt | 0% | 3%
COc1ccc(C(NC(=O)/C=C/c2ccco2)c2ccc(OC)c(OC)c2)cc1OC | -2% | 4.5µM* | -8% | -6% | -4% | -5%
O=C1C=CC(=O)N1CCNc1ncc(C(F)(F)F)cc1Cl | -12% | 2µM* | -7% | 2% | 5% | -4%
CCc1cc(=O)oc2cc(OCC(=O)N3CCc4ccccc43)ccc12 | nt | nt | nt | 1% | nt | nt
CCOc1ccc(OCC)c(NC(=O)c2cc(-c3cccs3)nc3ccccc23)c1 | -19%[9.27 µM] | 5% | 6%[2.29 µM] | nt | -12% | 0%
Cc1cccc(Nc2nc(N)c([N+](=O)[O-])c(N3CC(C)OC(C)C3)n2)c1 (stereo not drawn) | 18µM* | -24% | -18% | -26% | ? | ?
Cc1ccccc1C(=O)N1CCN(c2ccc(NC(=S)NC(=O)c3ccco3)cc2)CC1 | ? | 12% | -2% | -5% | 3% | 10%
CCN1/C(=C/c2ccc3ccccc3[n+]2CCCS(=O)(=O)[O-])C=Cc2cc(C)ccc21 | -19% | 11% | -8% | -20% | 3% | ?
O=C(CSC1=NS(=O)(=O)c2ccccc21)Nc1ccccc1 | ? | 7.9µM* | 6%[57.1 µM] | -2% | 14% | -3%
